Measured values from article PMC11006913.
Where a chain is given by its changes, count along the chain named.

Tests used:
Experiment in all cases: PBM; 200 nM protein, PBS
Settings in all cases: dsDNA, one strand shown
CRX [1] = target: CRX (Homo sapiens, UniProt O43186 26-111)
CRX [2] = target: CRX (Homo sapiens, UniProt O43186 26-111, E42D)
ALX1 [3] = target: ALX1 (Homo sapiens, UniProt Q15699 118-204, L144V)
ALX1 [4] = target: ALX1 (Homo sapiens, UniProt Q15699 118-204, L144R)
CRX [5] = target: CRX (Homo sapiens, UniProt O43186 26-111, R41L)
Chain of CRX (Homo sapiens, UniProt O43186 26-111, R41L) (O43186 26-111 R41L): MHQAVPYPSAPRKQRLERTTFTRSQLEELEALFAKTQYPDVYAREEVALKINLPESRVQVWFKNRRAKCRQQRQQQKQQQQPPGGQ

ALX1 [6] = target: ALX1 (Homo sapiens, UniProt Q15699 118-204)
Chain of ALX1 (Homo sapiens, UniProt Q15699 118-204) (Q15699 118-204): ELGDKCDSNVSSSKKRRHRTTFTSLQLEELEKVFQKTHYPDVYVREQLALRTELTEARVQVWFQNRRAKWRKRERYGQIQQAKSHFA

PITX2 = PITX2 (Homo sapiens, UniProt Q99697 72-157)
PROP1 [7] = target: PROP1 (Homo sapiens, UniProt O75360 56-141)
Chain of PROP1 (Homo sapiens, UniProt O75360 56-141) (O75360 56-141): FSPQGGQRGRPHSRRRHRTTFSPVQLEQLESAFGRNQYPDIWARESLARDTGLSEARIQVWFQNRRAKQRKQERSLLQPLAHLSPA

PROP1 [8] = target: PROP1 (Homo sapiens, UniProt O75360 56-141, F88S)
Chain of PROP1 (Homo sapiens, UniProt O75360 56-141, F88S) (O75360 56-141 F88S): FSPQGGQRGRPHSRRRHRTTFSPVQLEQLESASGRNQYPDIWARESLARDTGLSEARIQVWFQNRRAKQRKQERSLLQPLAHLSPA

HOXD13 [9] = target: HOXD13 (Homo sapiens, UniProt P35453 263-343, T313R)
Chain of HOXD13 (Homo sapiens, UniProt P35453 263-343, T313R) (P35453 263-343 T313R): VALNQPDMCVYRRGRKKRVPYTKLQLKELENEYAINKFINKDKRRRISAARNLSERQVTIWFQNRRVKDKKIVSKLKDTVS

HOXD13 [10] = target: HOXD13 (Homo sapiens, UniProt P35453 263-343)
Chain of HOXD13 (Homo sapiens, UniProt P35453 263-343) (P35453 263-343): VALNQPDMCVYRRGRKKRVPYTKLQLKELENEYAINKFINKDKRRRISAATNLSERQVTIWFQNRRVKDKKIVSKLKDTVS

HOXD13 [11] = target: HOXD13 (Homo sapiens, UniProt P35453 263-343, T313A)
Chain of HOXD13 (Homo sapiens, UniProt P35453 263-343, T313A) (P35453 263-343 T313A): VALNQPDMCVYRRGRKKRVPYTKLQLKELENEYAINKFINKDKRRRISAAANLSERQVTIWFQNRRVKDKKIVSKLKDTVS

NKX2-6 [12] = target: T1, NKX2-6 (Homo sapiens, UniProt A6NCS4 118-204)
T1 sequence: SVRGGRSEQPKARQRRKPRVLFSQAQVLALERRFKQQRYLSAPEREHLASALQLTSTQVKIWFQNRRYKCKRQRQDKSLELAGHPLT

NKX2-6 [13] = target: T2, NKX2-6 (Homo sapiens, UniProt A6NCS4 118-204, F151L)
T2 sequence: T1 sequence with F34L

MSX2 [14] = target: MSX2 (Homo sapiens, UniProt P35548 130-214, R199I)
Chain of MSX2 (Homo sapiens, UniProt P35548 130-214, R199I) (P35548 130-214 R199I): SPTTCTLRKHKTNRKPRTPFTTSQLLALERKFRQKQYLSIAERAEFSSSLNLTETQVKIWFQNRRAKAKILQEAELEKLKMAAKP

MSX2 [15] = target: MSX2 (Homo sapiens, UniProt P35548 130-214)
Chain of MSX2 (Homo sapiens, UniProt P35548 130-214) (P35548 130-214): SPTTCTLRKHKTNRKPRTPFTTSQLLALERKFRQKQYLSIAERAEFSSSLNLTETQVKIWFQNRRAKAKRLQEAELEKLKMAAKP

MSX2 [16] = target: MSX2 (Homo sapiens, UniProt P35548 130-214, F161Y)
Chain of MSX2 (Homo sapiens, UniProt P35548 130-214, F161Y) (P35548 130-214 F161Y): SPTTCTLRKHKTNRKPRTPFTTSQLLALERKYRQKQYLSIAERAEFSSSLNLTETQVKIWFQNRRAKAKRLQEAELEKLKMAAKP

Chain of CRX (Homo sapiens, UniProt O43186 26-111) (O43186 26-111): as the sequence (O43186 26-111 R41L) above, with L16R counted along it
Chain of CRX (Homo sapiens, UniProt O43186 26-111, E42D) (O43186 26-111 E42D): as the sequence (O43186 26-111 R41L) above, with L16R, E17D counted along it
Chain of ALX1 (Homo sapiens, UniProt Q15699 118-204, L144V) (Q15699 118-204 L144V): as the sequence (Q15699 118-204) above, with L27V counted along it
Chain of ALX1 (Homo sapiens, UniProt Q15699 118-204, L144R) (Q15699 118-204 L144R): as the sequence (Q15699 118-204) above, with L27R counted along it

AGTTTATC
binding signal (CRX [1]): 10.5 upbm affinity estimate (log intensity, higher = more binding, comparable within an allelic series) | binding signal (CRX [2]): 10.3 upbm affinity estimate (log intensity, higher = more binding, comparable within an allelic series) | binding signal (ALX1 [3]): 7.91 upbm affinity estimate (log intensity, higher = more binding, comparable within an allelic series) | binding signal (ALX1 [4]): 8.01 upbm affinity estimate (log intensity, higher = more binding, comparable within an allelic series) | binding signal (CRX [5]): 10.2 upbm affinity estimate (log intensity, higher = more binding, comparable within an allelic series) | binding signal (ALX1 [6]): 8.04 upbm affinity estimate (log intensity, higher = more binding, comparable within an allelic series)

GGGGCTTA
binding signal (CRX [1]): 12.8 upbm affinity estimate (log intensity, higher = more binding, comparable within an allelic series) | binding signal (CRX [2]): 12.7 upbm affinity estimate (log intensity, higher = more binding, comparable within an allelic series) | binding signal (PITX2): 12.4 upbm affinity estimate (log intensity, higher = more binding, comparable within an allelic series)

GATAATCC
binding signal (CRX [1]): 13.6 upbm affinity estimate (log intensity, higher = more binding, comparable within an allelic series) | binding signal (CRX [2]): 13.8 upbm affinity estimate (log intensity, higher = more binding, comparable within an allelic series) | binding signal (PITX2): 13.4 upbm affinity estimate (log intensity, higher = more binding, comparable within an allelic series) | binding signal (CRX [5]): 13.9 upbm affinity estimate (log intensity, higher = more binding, comparable within an allelic series)

CTAATCTC
binding signal (CRX [1]): 13 upbm affinity estimate (log intensity, higher = more binding, comparable within an allelic series) | binding signal (CRX [2]): 13 upbm affinity estimate (log intensity, higher = more binding, comparable within an allelic series) | binding signal (PITX2): 12.6 upbm affinity estimate (log intensity, higher = more binding, comparable within an allelic series) | binding signal (PROP1 [7]): 8.84 upbm affinity estimate (log intensity, higher = more binding, comparable within an allelic series) | binding signal (PROP1 [8]): 7.25 upbm affinity estimate (log intensity, higher = more binding, comparable within an allelic series) | binding signal (CRX [5]): 12.7 upbm affinity estimate (log intensity, higher = more binding, comparable within an allelic series)

GCTAATCC
binding signal (CRX [1]): 13.4 upbm affinity estimate (log intensity, higher = more binding, comparable within an allelic series) | binding signal (CRX [2]): 13.5 upbm affinity estimate (log intensity, higher = more binding, comparable within an allelic series) | binding signal (PITX2): 13.3 upbm affinity estimate (log intensity, higher = more binding, comparable within an allelic series) | binding signal (CRX [5]): 13.4 upbm affinity estimate (log intensity, higher = more binding, comparable within an allelic series)

CGGCTTAA
binding signal (CRX [1]): 12.9 upbm affinity estimate (log intensity, higher = more binding, comparable within an allelic series) | binding signal (CRX [2]): 12.8 upbm affinity estimate (log intensity, higher = more binding, comparable within an allelic series) | binding signal (PITX2): 12.5 upbm affinity estimate (log intensity, higher = more binding, comparable within an allelic series)

GGGGATTA
binding signal (CRX [1]): 13.7 upbm affinity estimate (log intensity, higher = more binding, comparable within an allelic series) | binding signal (CRX [2]): 13.8 upbm affinity estimate (log intensity, higher = more binding, comparable within an allelic series) | binding signal (PITX2): 13.5 upbm affinity estimate (log intensity, higher = more binding, comparable within an allelic series) | binding signal (CRX [5]): 13.8 upbm affinity estimate (log intensity, higher = more binding, comparable within an allelic series)

CACGCTCC
binding signal (CRX [1]): 8.3 upbm affinity estimate (log intensity, higher = more binding, comparable within an allelic series) | binding signal (CRX [2]): 8.47 upbm affinity estimate (log intensity, higher = more binding, comparable within an allelic series) | binding signal (HOXD13 [9]): 9.56 upbm affinity estimate (log intensity, higher = more binding, comparable within an allelic series) | binding signal (HOXD13 [10]): 9.55 upbm affinity estimate (log intensity, higher = more binding, comparable within an allelic series) | binding signal (HOXD13 [11]): 9.79 upbm affinity estimate (log intensity, higher = more binding, comparable within an allelic series) | binding signal (CRX [5]): 8.41 upbm affinity estimate (log intensity, higher = more binding, comparable within an allelic series)

CGTCTGTC
binding signal (CRX [1]): 8.37 upbm affinity estimate (log intensity, higher = more binding, comparable within an allelic series) | binding signal (CRX [2]): 8.33 upbm affinity estimate (log intensity, higher = more binding, comparable within an allelic series) | binding signal (NKX2-6 [12]): 9.53 upbm affinity estimate (log intensity, higher = more binding, comparable within an allelic series) | binding signal (NKX2-6 [13]): 9.5 upbm affinity estimate (log intensity, higher = more binding, comparable within an allelic series) | binding signal (CRX [5]): 8.42 upbm affinity estimate (log intensity, higher = more binding, comparable within an allelic series)

CGGGGTGC
binding signal (CRX [1]): 8.16 upbm affinity estimate (log intensity, higher = more binding, comparable within an allelic series) | binding signal (CRX [2]): 8.25 upbm affinity estimate (log intensity, higher = more binding, comparable within an allelic series) | binding signal (MSX2 [14]): 9.55 upbm affinity estimate (log intensity, higher = more binding, comparable within an allelic series) | binding signal (MSX2 [15]): 9.66 upbm affinity estimate (log intensity, higher = more binding, comparable within an allelic series) | binding signal (MSX2 [16]): 9.67 upbm affinity estimate (log intensity, higher = more binding, comparable within an allelic series) | binding signal (CRX [5]): 8.31 upbm affinity estimate (log intensity, higher = more binding, comparable within an allelic series)

CGTTAATC
binding signal (CRX [1]): 12.8 upbm affinity estimate (log intensity, higher = more binding, comparable within an allelic series) | binding signal (CRX [2]): 12.6 upbm affinity estimate (log intensity, higher = more binding, comparable within an allelic series) | binding signal (PITX2): 12.4 upbm affinity estimate (log intensity, higher = more binding, comparable within an allelic series) | binding signal (CRX [5]): 12.3 upbm affinity estimate (log intensity, higher = more binding, comparable within an allelic series)
